Bioassay records as filed in PubChem BioAssay.
This is a sample that favours compounds with a hit; in the whole collection about 4.5% have one here.
Rce1 inhib: inhibitors of yeast Ras-converting enzyme. 0.27% of 290,000 active. yeast membranes, quenched prenylated peptide cleavage fluorescence. calls only. Q03530. AID 2563;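 active means fall in fluorescence gain of 50% or more versus controls, with final raw signal at or below 3038400; inconclusive means same 50% fall but final raw signal above 3038400; inactive means fall in fluorescence gain under 50%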;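 further: plate controls were neutral control wells for no effect and wells lacking membranes for full effect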
HDAC3 inh: human HDAC3 inhibition; 0.15% of 320,000 active; recombinant HDAC3, fluorogenic peptide/trypsin coupled, fluorescence; inhibition, % at 8.3 µM; O15379; in the data active means inhibition above about 26%, passing the limit was not always enough; inconclusive means no clear call, values can overlap the other calls
ALR H2O2 inh: blocks human ALR sulfhydryl oxidase activity; P55789; purified ALR, DTT oxidation, H2O2 HRP-luminol luminescence; inhibition, % (concentration not given with the values); 3.8% of 290,000 active; AID 485317;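 active means mean replicate inhibition above about 79%, with every replicate also reaching it, limit read from the data; inconclusive means only one of the two criteria met; inactive means mean below limit and not every replicate reaching it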
GRK2 aptamer HTS: inhibitors of human GRK2 displacing RNA aptamer. bead flow cytometry, FAM-aptamer displacement from GRK2. inhibition of aptamer binding, % at 10 µM. P25098. AID 488847. 0.59% of 330,000 active;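 active means inhibition of aptamer binding above 40%, roughly 3 SD of noise, on plates passing a quality check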;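 further: median bead fluorescence of bound FAM aptamer so fluorescent compounds give negative values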
Target sequence (P25098 whole entry, looked up): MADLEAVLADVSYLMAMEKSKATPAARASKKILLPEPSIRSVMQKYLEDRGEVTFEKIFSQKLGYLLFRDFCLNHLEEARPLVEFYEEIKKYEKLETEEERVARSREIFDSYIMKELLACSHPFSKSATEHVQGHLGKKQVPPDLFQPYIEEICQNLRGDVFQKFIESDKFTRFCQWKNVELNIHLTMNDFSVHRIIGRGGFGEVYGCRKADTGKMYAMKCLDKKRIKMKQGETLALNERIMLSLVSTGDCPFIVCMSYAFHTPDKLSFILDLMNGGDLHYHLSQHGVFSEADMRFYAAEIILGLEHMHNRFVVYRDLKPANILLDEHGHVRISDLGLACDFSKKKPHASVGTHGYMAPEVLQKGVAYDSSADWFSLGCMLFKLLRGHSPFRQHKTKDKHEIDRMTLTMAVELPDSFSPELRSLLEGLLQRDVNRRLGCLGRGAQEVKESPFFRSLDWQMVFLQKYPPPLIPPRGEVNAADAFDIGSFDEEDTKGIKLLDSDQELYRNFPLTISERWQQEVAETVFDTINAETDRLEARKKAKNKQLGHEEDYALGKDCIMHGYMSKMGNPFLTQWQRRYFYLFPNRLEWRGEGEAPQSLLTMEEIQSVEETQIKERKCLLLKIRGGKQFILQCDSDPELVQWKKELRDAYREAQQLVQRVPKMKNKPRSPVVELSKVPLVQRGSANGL
Efflux pump inh: antifungal efflux pump inhibition, Nile Red retention; S. cerevisiae Candida pump triplex; inhibition, % at 10 µM; 0.44% of 330,000 active; AID 485275;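 active means plate passing quality check with inhibition over a set limit, or well fluorescence over plate mean plus 4 SD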;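 further: Nile Red retained in pooled yeast measured as flow cytometry median fluorescence; 0% = buffer negative control and 100% = Enniatin B positive control; higher means more Nile Red kept so more efflux inhibition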
Rtt109 HAT inh: C. albicans Rtt109 histone acetyltransferase inhibition; purified Rtt109/Vps75, ThioGlo CoA-SH fluorescence, 4 h; 0.16% of 330,000 active; Q5AAJ8; inhibition, % at 34.9 µM;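 active means inhibition of at least 50% in every replicate; inconclusive means best replicate reaches 50% inhibition but some replicates fall short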
* hit, by the source's call; i = inactive; ? = inconclusive; . = not tested or not shown; + = active, no number.

SMILES	Rce1 inhib	HDAC3 inh	ALR H2O2 inh	GRK2 aptamer HTS	Efflux pump inh	Rtt109 HAT inh
O=C(O)c1ccccc1C(=O)N1N=C2/C(=C/c3cccc([N+](=O)[O-])c3)CCCC2C1c1cccc([N+](=O)[O-])c1 (stereo not drawn)	i	3	79*	0	0	?
O=C(NC1CCCC1)C1CCCN1S(=O)(=O)c1cccc2cccnc12 (stereo not drawn)	i	5	89*	0	0	0
CC(C)(C)C(=O)/C=C/Nc1ccccc1O	i	6	99*	1	0	6
NNC(=O)c1cc(S(=O)(=O)N2CCOCC2)c[nH]1	.	-5	5	0	0	5
Cc1cc(C)c2c(=O)n(CC(=O)Nc3cccc(Cl)c3C)sc2n1	i	0	5	0	0	150*
CC(C)c1ccc(NC2CCCN(C(=O)c3cnn(C(C)C)c3)C2)cc1 (stereo not drawn)	i	-7	.	3	-1	2
O=C(COC(=O)c1ccc(F)c(S(=O)(=O)N2CCOCC2)c1)NC1CC1	.	-4	1	6	0	0
CC(C)=CCN1CCN(Cc2cccn2-c2ccccn2)CC1CCO (stereo not drawn)	i	11	-3	1	0	-1
CCn1c(=O)c(=O)[nH]c2cc(C(=O)Nc3ccc(S(=O)(=O)N4CCCC4)cc3)ccc21	i	0	-14	0	0	13
Nc1nn(-c2ccccc2)c(N)c1N=Nc1ccc2c(c1)OCO2	i	3	95*	0	0	1
CCN1CCN(C(=O)c2ccc3c(Cl)c4c(nc3c2)CCCC4)CC1	i	4	98*	0	0	-1
O=C(Nc1ccc(NC(=O)N2CCN(c3ccccc3O)CC2)cc1)N1CCN(c2ccccc2O)CC1	i	4	2	0	0	22
COc1cc(/C(C)=N/NC(=O)c2cccc(S(=O)(=O)N3CCCC3)c2)cc(OC)c1OC	i	6	1	50*	0	2
COc1ccc(-c2nc(CS(=O)(=O)CC(=O)NCc3ccccc3Br)c(C)o2)cc1	i	.	98*	3	0	-4
Cc1nn(CC(=O)NCCc2cccs2)c(=O)c2nn(-c3ccccc3)c(C)c12	i	-2	0	0	0	13
COc1ccc(/C=N/NC(=O)c2cccc([N+](=O)[O-])c2)cc1O	i	1	68	2	0	.
CCOc1ccc(/C=C/C(=O)c2cc(Br)ccc(=O)c2O)cc1	.	9	96*	5	0	-5
CN1C(=O)C2C(c3ccc(N(C)C)cc3)=NN(Cc3ccccc3)C2C1=O (stereo not drawn)	i	7	99*	1	0	2
O=C(Nc1ccc(S(=O)(=O)N2CCCCCC2)cc1)c1ccco1	i	-8	-3	0	0	1
Cc1cccc(/C=N/n2c(C)nc3ccccc3c2=O)c1	i	0	.	0	0	1
Cc1cc(OC(=O)c2ccccc2)n(CCC#N)n1	i	87*	40	3	0	17
CC(C)(C)C(=O)N1CCc2cc(-c3csc(N)n3)ccc21	i	-2	99*	0	0	3
CCN(C(=O)CN1CCCC(C)C1)c1c(N)n(Cc2ccccc2)c(=O)[nH]c1=O (stereo not drawn)	.	0	.	0	0	5
Cc1nnc(Sc2cc(NCCO)c([N+](=O)[O-])c3nonc23)s1	i	.	.	.	.	-20
O=C(N/N=C/c1cccnc1)c1ccc2ccccc2c1O	i	4	28	2	0	-55
SMILES	Rce1 inhib	HDAC3 inh	ALR H2O2 inh	GRK2 aptamer HTS	Efflux pump inh	Rtt109 HAT inh
CC(C)(C)c1ccc(-c2n[nH]c(=S)n2Cc2ccccc2)cc1	i	-9	.	0	0	27
Cc1ccc(Nc2nc(=O)c3cccnc3s2)cc1	i	2	-13	0	0	0
O=C(NC1CCN(Cc2ccccc2)CC1)c1cccc(S(=O)(=O)Nc2ccc(SC(F)F)cc2)c1	.	-1	99*	0	0	0
COc1cccc(-c2nc(CS(=O)CC(=O)NCc3ccc4c(c3)OCO4)c(C)o2)c1 (stereo not drawn)	i	0	99*	2	0	3
O=C(c1ccccc1NS(=O)(=O)c1cccc([N+](=O)[O-])c1)N1CCCC1	i	-2	-3	0	0	-3
CCOc1ccc(Oc2c(/C=N/NC(=O)COc3ccccc3OC)c(C)nn2-c2ccccc2)cc1	i	27*	-21	0	1	0
O=C(c1ccccc1)N(Nc1ccccc1)c1ccccc1	i	-1	76*	0	0	5
COc1cccc(OCC(=O)NNC(=O)C(=O)Nc2cccc(C)c2)c1	i	4	1	0	0	-9
O=c1c(C(c2c(O)nc3n(c2=O)CCS3)c2cccc3ccccc23)c(O)nc2n1CCS2	i	6	96*	0	0	-12
Cc1cccc2nc(-c3ccco3)c(Nc3ccc4c(c3)OCCO4)n12	i	-6	95*	2	0	-8
CCN1CCN(c2cc(-c3ccccc3)nc3cc(-c4cccc(F)c4)nn23)CC1	i	-22	-1	0	1.3*	-1
Cn1cccc1C(=O)OCC(=O)N1CCN(c2ccccc2)CC1	.	-9	98*	0	0	-3
Cc1cnn(CCC(=O)NNC(=S)Nc2ccc(F)cc2)c1	i	-1	82*	0	0	-6
CN(CC(=O)Nc1ccc(Cl)cc1)C(=O)c1cccc(S(=O)(=O)NCc2ccccc2)c1	i	6	8	0	0	60*
O=C1c2ccccc2C(Nc2ccc3c(c2)OCO3)N1Cc1ccco1 (stereo not drawn)	i	6	99*	1	0	4
